Reference: publication PMC4336329 (PLoS ONE, 2015)
Hit rate of the full screen: of about 310,000 compounds, about 14,000 (4.5%) showed an effect of 50% or more. Effects have a minus sign here. What follows is part of a selection rich in strong results, with near analogues and random picks from the rest.

Target: human ether-à-go-go-related gene (hERG) potassium channel (human, UniProt Q12809)
Test: primary screen, population patch clamp on CHO cells stably expressing hERG; higher = less effect of the substance
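Note: peak tail current of the secondary pulse compared with the same well before compound.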

human ether-à-go-go-related gene (hERG) potassium channel, sequence (Q12809 whole entry, looked up): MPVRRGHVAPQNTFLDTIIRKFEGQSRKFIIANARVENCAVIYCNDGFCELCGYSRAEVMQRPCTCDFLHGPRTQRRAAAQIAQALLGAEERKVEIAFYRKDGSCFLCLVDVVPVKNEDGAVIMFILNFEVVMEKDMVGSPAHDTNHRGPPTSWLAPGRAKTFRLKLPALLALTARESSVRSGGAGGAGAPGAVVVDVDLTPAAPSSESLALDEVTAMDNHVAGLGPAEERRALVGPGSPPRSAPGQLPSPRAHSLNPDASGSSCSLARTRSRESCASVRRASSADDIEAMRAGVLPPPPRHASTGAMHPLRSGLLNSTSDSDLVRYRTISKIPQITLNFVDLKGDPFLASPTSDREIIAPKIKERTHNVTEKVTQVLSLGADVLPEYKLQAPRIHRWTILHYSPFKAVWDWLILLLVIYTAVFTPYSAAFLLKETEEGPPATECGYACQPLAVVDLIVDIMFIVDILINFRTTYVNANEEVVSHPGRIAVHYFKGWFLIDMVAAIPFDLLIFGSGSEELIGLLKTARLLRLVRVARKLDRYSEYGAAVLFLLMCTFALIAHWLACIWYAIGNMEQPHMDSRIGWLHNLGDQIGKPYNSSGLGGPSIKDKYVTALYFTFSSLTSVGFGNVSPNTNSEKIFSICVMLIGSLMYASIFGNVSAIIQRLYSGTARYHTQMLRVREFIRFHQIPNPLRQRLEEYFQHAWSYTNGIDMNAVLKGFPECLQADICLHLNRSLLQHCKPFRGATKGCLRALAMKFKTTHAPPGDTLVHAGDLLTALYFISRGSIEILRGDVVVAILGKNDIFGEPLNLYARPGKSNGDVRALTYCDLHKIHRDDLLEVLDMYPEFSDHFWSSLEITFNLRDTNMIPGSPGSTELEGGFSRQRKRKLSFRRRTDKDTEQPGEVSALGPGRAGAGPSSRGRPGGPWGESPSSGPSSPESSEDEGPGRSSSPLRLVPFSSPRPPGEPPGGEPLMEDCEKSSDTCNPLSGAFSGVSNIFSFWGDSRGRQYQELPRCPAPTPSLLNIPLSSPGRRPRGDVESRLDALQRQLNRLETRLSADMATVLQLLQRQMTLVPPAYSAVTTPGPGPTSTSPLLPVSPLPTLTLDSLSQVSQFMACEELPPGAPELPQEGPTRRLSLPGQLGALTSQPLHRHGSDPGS

Compound	hERG current change (%, negative = inhibition) at 10uM
CC1CCCCC1NC(=O)c1ccc(S(=O)(=O)NCc2ccco2)cc1 (stereo not shown)	7.19%
CCOC(=O)c1ccc(NC(=S)N(CCCN2CCN(CC)CC2)Cc2cccs2)cc1	-69.1%
Cl.O=C(c1ccco1)N1CCN(C(c2ccccc2F)c2nnnn2CC2CCCO2)CC1 (stereo not shown)	-17.2%
CC(=O)c1ccc(OCC(C)C)c(CC(C(N)=O)C(N)=O)c1	19.2%
CCCCOCCCn1c(N)c(C(=O)OC(C)COC)c2nc3ccccc3nc21 (stereo not shown)	-9.66%
CNCCCC1c2ccccc2C=Cc2ccccc21.Cl	13.2%
C=CCOc1ccc(/C=C/C(C)=N\O)cc1	4.84%
CC(=O)c1ccc(NC(=O)N2CCN(c3ccc(C)cc3)C(C)C2)cc1 (stereo not shown)	-19.6%
Cc1cccc(Cn2c(SCC(=O)Nc3ccccc3)nc3c2c(=O)[nH]c(=O)n3C)c1	-30.2%
O=C(Nc1ccc(Cl)cc1)C(c1ccccc1)N1CCOCC1 (stereo not shown)	-27.6%
CS(=O)(=O)c1cccc(C(=O)Nc2ccc(-c3nc4ccccc4[nH]3)cc2)c1	11.5%
Cc1cccc(-n2cnc3cc(C(=O)N4CCc5ccccc54)ccc32)c1	-61.5%
CSCC(=O)N1CCCC(N2CCN(c3ccc(F)cc3)CC2)C1 (stereo not shown)	-22.9%
Cc1ccc2cc(C=C(C#N)C#N)c(N3CCCCC3)nc2c1	15.3%
CC(C)CCn1c(=O)c2ccccc2n2c(CCC(=O)NCC3CCCO3)nnc12 (stereo not shown)	-1.79%
CCN(CC)S(=O)(=O)c1ccc2nc(CSc3nnnn3-c3ccc(O)cc3)[nH]c2c1	-53.9%
CC(NC(=O)[C@H](NC(=O)[C@@H]1Cc2ccccc2CN1)c1ccccc1)c1ccccc1 (stereo partly shown)	-32.9%
COc1ccc(-c2nn(C)c(=O)c3ccccc23)cc1CNC(=O)C1CCCCC1	-56.3%
COc1cc(CCC(=O)N2CCN(c3ccccc3)CC2)cc(OC)c1OC	-58.5%
COc1ccc(N2CCN(c3nc4c(c(=O)[nH]c(=O)n4C)n3Cc3cccc(C)c3)CC2)cc1	-14.2%
CC1(CCC(=O)N2CCCC(N3CCN(c4ccc(F)cc4)CC3)C2)CC1 (stereo not shown)	-64.7%
CCCN(C(=O)Cc1ccc(S(=O)(=O)N2CCOCC2)s1)c1c(N)n(Cc2ccccc2)c(=O)[nH]c1=O	16.8%

Compound	hERG current change (%, negative = inhibition) at 10uM
Cc1nnsc1Sc1ccccc1C(=O)O	8.3%
O=C(NCc1ccc(Cl)cc1)c1ccc(CS(=O)Cc2cccc(Cl)c2)o1 (stereo not shown)	-53.5%
COc1ccc(Cn2nnc3c(=O)[nH]c(C(=O)NCCc4ccc(F)cc4)nc32)cc1OC	7.28%
O=C(CCN1CCN(c2ccccc2)CC1)Nc1cccc(Br)c1	-61.4%
O=C(/N=C1\NC(=O)C(F)(C(F)(F)F)S1)NC1CCCCC1 (stereo not shown)	13%
CCOC(=O)C1(CCOc2ccccc2)CCN(Cc2cnc(SC)nc2)CC1	-72.2%
Cc1ccc(N(CC(=O)NCCSc2nc3ccccc3s2)S(=O)(=O)c2ccccc2)c(C)c1	-42.1%
CSc1nccc(-c2nn(-c3ccc(C)cc3)ccc2=O)n1	-15%
O=c1[nH]c2ccccc2cc1CN(CC1CCCO1)S(=O)(=O)c1ccccc1 (stereo not shown)	-10.3%
Cc1ccsc1S(=O)(=O)N1CCCC(CCC(=O)NCc2ccccc2F)C1 (stereo not shown)	5.38%
O=C(COc1ccccc1[N+](=O)[O-])N1CCC(Cc2ccccc2)CC1	-16.1%
Cc1ccc(S(=O)(=O)Nc2ccc(-c3nnc(SCC#N)n3C)cc2)cc1	-11.3%
COc1ccc(OC)c(-n2cnc3cc(C(=O)O)ccc32)c1	3.06%
Cc1cc(-c2ccccc2)nc2cc(C(=O)NCc3ccco3)nn12	-55.9%
O=C(CCSCCc1ccccn1)Nc1c(F)c(F)c(F)c(F)c1F	-23.3%
O=C(NCCCN1CCN(Cc2ccccc2)CC1)C1CCN(c2nnc(-n3cccc3)s2)CC1	-48.5%
COC(=O)/C=C1/SC(=NC(=O)c2ccc(Cl)cc2)NC1=O	26.7%
CCOC(=O)c1ccc(N2C(=O)Cc3ccccc3C2=O)cc1	20.9%
CCOc1ccccc1N1C(=O)NC(=O)/C(=C/c2ccc3c4c(cccc24)CC3)C1=O	2.74%
Cc1ccc(C)c(NNC(N)=S)c1	14%
CCc1ccc(NC(=S)NC2CCN(Cc3ccccc3)CC2)cc1	-36.9%
